Sampled rows, rich in hits. Any-hit rate of the full collection: about 19%.
Shiga toxin inh: inhibitors of Shiga toxin in Vero cells; 290,000 compounds, 9.2% hits; Vero cells, Shiga toxin protein synthesis inhibition reporter; inhibition, % at 38.7 µM; in the data active = inhibition mostly above about 28%, no sharp cut-off; inactive = mostly below about 43%; also: 0% is about no effect
LASV entry inh: Lassa virus entry inhibition | 300,000 compounds, 1.2% hits | Lassa virus pseudotype entry inhibition, cell reporter | Potency, µM (top dose mostly 37.9 µM), inactives show at the highest dose activity change, negative = inhibition, usual class: inhibitors; calls by dose curve; tested in HEK293 cells; also: potency is read from the fitted curve at half-maximal effect; % is scaled to controls: 0 for no effect and ±100 for the full control effect; nearly all actives have a fitted effect of over 50% in size
Pf growth 96h: P. falciparum growth inhibition at 96 hour, primary screen for plastid delayed-death inhibitors. AID 504834. 320,000 compounds, 6.9% hits. P. falciparum luciferase reporter growth, 96 h. Potency, µM (highest dose often 28.7 µM), for inactives: at the top dose activity change, negative = inhibition, actives largely listed as inhibitors; also: potency is read from the fitted curve at half-maximal effect; % is scaled to controls: 0 for no effect and ±100 for the full control effect
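96 h incubation, 37 C, 5% CO2, of luciferase-reporter P. falciparum-infected RBCs (2% hematocrit, 0.05% parasitemia final) with test compounds; endpoint luminescence.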
MARV entry inh: inhibitors of Marburg virus binding or cell entry | Marburg virus pseudotyped entry inhibition, cell reporter | Potency, µM (series often up to 37.8 µM), without a hit: at the highest dose activity change, negative = inhibition, usual class: inhibitors | 300,000 compounds, 1.8% hits; calls by dose curve; tested in HEK293 cells; also: potency is read from the fitted curve at half-maximal effect; % is scaled to controls: 0 for no effect and ±100 for the full control effect
Pf growth 48h: P. falciparum growth inhibition at 48 hours (one generation) | AID 504832 | P. falciparum luciferase growth in erythrocytes, 48 h | Potency, µM (highest dose often 28.7 µM), for inactives: at the highest dose activity change, negative = inhibition, usual class: inhibitors | 310,000 compounds, 5.9% hits; also: potency is read from the fitted curve at half-maximal effect; % is scaled to controls: 0 for no effect and ±100 for the full control effect
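Luciferase-expressing P. falciparum in infected erythrocytes (2% hematocrit, 0.1% parasitemia final) in RPMI 1640/0.5% Albumax were exposed to compound for 48 hours at 37 C, 5% CO2; growth read as luminescence.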
Cycloheximide cs: counter-screen hit for Shiga toxin inhibitors, cycloheximide. cell reporter, cycloheximide protein synthesis inhibition counterscreen. max response, %. 300,000 compounds, 12% hits; in the data active = max response mostly above about 13%, no sharp cut-off; inactive = mostly below about 14%; also: read at 38.3 µM for the half of the compounds with a filed dose; 0% is about no effect
The depositor's hits bear a star; i = inactive; u = inconclusive; x = no result shown; [ ] = another dose, or the depositor's remark. Unless noted, calls follow the shape of the dose curve; as a rule, active = well fitted inhibition curve with a large enough effect; inconclusive = small, poorly fitted or top-dose-only effect, or another doubt; inactive = no such curve, though single readings can be large or run the other way.

SMILES	Shiga toxin inh	LASV entry inh	Pf growth 96h	MARV entry inh	Pf growth 48h	Cycloheximide cs
CCOc1ccc(-c2nc(C#N)c(N3CCCCCC3)o2)cc1	9	x	34%	x	u	-3
N#Cc1c(NC(=O)CN2CCN(C(=O)c3ccco3)CC2)sc2c1CCCCC2	-5	-14%	u	-14%	x	-4
CCOC(=O)c1cc(NC(=O)CSc2nnc(CN3CCOCC3)n2C)ccc1Cl	x	u	x	-2%	x	x
CNC[C@H](CC1CCCCC1)NC[C@H](CO)NCCc1cccc(C(F)(F)F)c1	-11	x	1.9µM*	x	u	-7
CC(=O)Nc1cccc(-c2cn3ccc(C)cc3n2)c1	89*	x	-18%	x	131%	44*
CCOC(=O)c1c(Nc2ccc(OC)cc2)nnc(-c2ccccc2)c1-c1ccccc1	x	u	x	-2%[46.1 µM]	x	x
CCN(CC(=O)NC(C)(C)C)C(=O)COc1c(Cl)cc(Cl)c2ccc(C)nc12	-5	x	u	x	u	3
Cc1cc(C)nc(-n2nc(C)c(Sc3ccc(F)cc3)c2N)n1	100*	4%	5%	15%	u	39*
Cc1ccc(C2=Nc3ccccc3N(CC(=O)NCc3ccc(Cl)cc3)C(=O)C2)cc1C	x	25%[46.1 µM]	x	x	x	x
N#Cc1c(/N=C/c2cc3ccccc3s2)sc2c1CCC2	33*	-3%	152%	24%	216%	20*
O=C(c1cccs1)N1CCN(C(=O)C2CCCO2)CC1 (stereo not given)	6	2%	4.7µM*	2%	13%	-1
Cc1c(C(=O)NCc2cccnc2)oc2ccc(S(=O)(=O)N3CCCCCC3)cc12	-11	-15%	7%	-6%	9.3µM*	-2
COc1ccc(C2C(C(=O)NCC3CCCO3)CCC(=O)N2c2ccc3c(c2)OCO3)cc1 (stereo not given)	-16	15%	u	-16%[46.1 µM]	9%	-1
CCOC(=O)c1ccc(NC(=O)Nc2c(C)n(C)n(-c3ccccc3)c2=O)cc1	-14	3%	17%	1%	25%	-1
c1ccc2c(NCC3CCCO3)nc(N3CCCCC3)nc2c1 (stereo not given)	-20	x	i	x	u	-3
COc1cccc(C=Nc2cc(C(C)C)c(O)cc2C)c1O	x	u	x	19%	x	x
Cc1ccc(-c2nnc3ccc(SCC(=O)Nc4cc(C)on4)nn23)cc1	-23	9%	-28%	-10%	u	-3
COc1ccc(C(=O)Nc2ccc3c(c2)OCCO3)cc1[N+](=O)[O-]	31*	23%[46.1 µM]	u	u	70%	18*
C=CCn1c(-c2ccc(N)cc2)nc2ccccc21	50*	x	116%	x	x	17
Cc1cc(C)n(C(=O)COc2ccc([N+](=O)[O-])cc2)n1	9	4%	12%	u	-2%	0
CN1CCc2c(sc3c2c(=O)n(-c2ccc(Cl)cc2)c2nncn32)C1	-7	-4%	x	-2%	-9%	-3
CN(C)CCN(C(=O)c1ccc(C(=O)c2ccccc2)cc1)c1nc2cc3c(cc2s1)OCCO3	81*	x	3%	x	27%	36*
COc1cc(-c2noc(C)c2C(=O)NCCO)cc(OC)c1OC	-2	x	42%	x	-4%	-2
COc1cc(-c2nnc(SCCOc3cc(C)cc(C)c3)o2)cc(OC)c1OC	x	19%[46.1 µM]	x	-3%[46.1 µM]	x	x
CCN(CC)CCn1c(=O)n(-c2ccc(Cl)cc2)c(=O)c2c3c(sc21)CN(C)CC3	52	x	-15%	x	4.7µM*	2
SMILES	Shiga toxin inh	LASV entry inh	Pf growth 96h	MARV entry inh	Pf growth 48h	Cycloheximide cs
COc1ccc(/C=C/C(=O)NC(=S)NNC(=O)c2ccco2)cc1	9	4.5µM*	10µM*	u	34%	4
COc1ccccc1N(CC(=O)N1CCc2ccccc2C1)S(C)(=O)=O	-12	2%	-22%	-2%[46.1 µM]	-12%	-2
Cc1nn(CC(=O)Nc2ccc(C(=O)N3CCCC3)cc2)c(=O)c2ccccc12	-11	-6%	9.3µM*	11%	6%	-2
CC1C(=O)N2CCCc3cc(S(=O)(=O)Nc4ccccc4F)cc1c32 (stereo not given)	x	-10%	65%	2%	-2%	x
COc1ccccc1OCC(=O)Nc1ccc(-c2nnc(-c3ccco3)o2)cc1	-20	21%	1%	-6%	8%	2
Cc1ccc(-n2ncc3c(N4CCC5(CC4)OCCO5)ncnc32)c(C)c1	3	x	5.2µM*	x	x	-3
CCOC(=O)C(C)On1c(SC(C)C(=O)OCC)nc2ccccc2c1=O (stereo not given)	18	8%	-9%	16%	10%	-1
Oc1ccccc1N1CCN(c2ccc3ccccc3n2)CC1	102*	x	-68%	u	-45%	42*
COc1ccc(NC(=O)CCN2C(=O)C3C4C=CC(C4)C3C2=O)cc1 (stereo not given)	5	-18%	45%	u	2%	3
Nc1nonc1-n1nnc(C(=O)N/N=C/c2ccccn2)c1-c1ccccc1	-8	12%[46.1 µM]	1%	u	1%	12
CC(C)(C)NC(=O)N1CCN(c2nc3ccc(Cl)cc3s2)CC1	42*	13%[46.1 µM]	39%	u	5%[0.00184 µM]	15
Clc1ccc(CN=C(Nc2ccccc2)NC2CCCCC2)cc1	-9	u	9.3µM*	u	9.3µM*	-1
COc1cccc(/C=N/NC(=S)NCCc2ccccc2)c1	-7	3%	6%	7%[46.1 µM]	6%	14
C/C(=N\Nc1ccc(C(F)(F)F)cc1[N+](=O)[O-])C1CC1	7	-1%	15%	21%	-1%	-1
CC(C)COc1ccccc1C1CC(=O)Nc2cc3c(cc21)OCO3 (stereo not given)	x	-22%[46.1 µM]	x	u	x	x
Cc1cc(C)c(NC(=O)C2CCCN2C)c(C)c1 (stereo not given)	-21	16%	8.3µM*	10%	39%	-5
Cc1cccc(C(=O)NC(=S)NCc2ccccc2)c1	x	18µM*	x	14%	x	x
N#Cc1c(N2CCOCC2)nsc1-c1ccccc1	75*	u	91%	3%	69%	40*
CCn1c(COc2ccccc2)nnc1SCC(=O)CC(=O)Nc1ccccc1OC	-7	-8%	7.4µM*	14%	13µM*	8
CCCCNC(=O)c1ccc(SCC(=O)N(CC)CC)c([N+](=O)[O-])c1	-2	-14%	1µM*	2%	9%	2
C1=C(c2ccccc2)N2CCN=C2S1	-15	-3%	x	7%	7%	-2
CCOC(=O)c1cn(Cc2ccc(Br)cc2)nn1	-1	u	16%	-9%	8%	-2
Cc1ccc(C(=O)Nc2ccc(C(=O)N3CCCCC3)cc2)cc1	25	x	12%	x	-2%	27*
COc1ccc(OCCCSc2ncccn2)cc1	104*	u	u	7%	136%	39*

High-throughput results: PubChem BioAssay, National Center for Advancing Translational Sciences (NCATS)
